Among the data in PubChem BioAssay are growth inhibition, inhibition and outcome values, retold here.

Assay [1] in a line: antimalarial activity against Dd2 strain (AID 2302;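 active means growth inhibition above 50% at the single 2 µM test dose, taken to imply half-maximal potency below 2 µM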;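 further: 0% = DMSO untreated growth and 100% = chloroquine plus artemisinin killed control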). The settings on record: P. falciparum Dd2 in RBCs, LDH growth readout, 72 h; at 2 µM; hits give high values.
Assay [2] can be described thus: human hepatoma cell viability loss – ATP luminescence, cytotoxicity control for P. falciparum antimalarial project, primary screen (AID 2303;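 active means inhibition above 50%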;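 further: 0% = DMSO wells and 100% = digitonin-killed cells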). The note with it: HepG2 viability, 24-48 h, at 10 µM, hits give high values.
Assay [3] concerns the target L-lactate dehydrogenase (Plasmodium falciparum (isolate CDC / Honduras)) (UniProt Q27743). Description: PfLDH activity inhibition – cell lysate, 3D7 strain, counter-screen for P. falciparum growth inhibition project (AID 2304).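 Further: 0% = vehicle and 100% = reference inhibitor.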 The note with it: P. falciparum 3D7 crude extract, LDH APAD/NBT absorbance; at 2 µM; hits give high values.
Assay [4] can be described thus: inhibition of 3D7 malaria parasite growth – strain 3D7 (AID 2306).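 Further: 0% = DMSO wells and 100% = chloroquine plus artemisinin control wells.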 The note with it: P. falciparum 3D7 erythrocytic growth, LDH absorbance, 72 h; at 2 µM; hits give high values.
The target in assay [5] is Calcium-dependent protein kinase 1 (Plasmodium falciparum (isolate 3D7)) (UniProt P62344). Description: PfCDPK1 kinase inhibitors, biochemical, TCAMS library (AID 1159585; cut-off not given, nearly all actives have IC50 up to about 0.98 µM;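 further: inhibitors leave more ATP so luminescence rises with inhibition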). The note with it: recombinant PfCDPK1, Kinase-Glo ATP depletion luminescence. (In general: In Kinase-Glo more light means more ATP remaining.)
Chain of Calcium-dependent protein kinase 1 (Plasmodium falciparum (isolate 3D7)) (P62344 whole entry, looked up): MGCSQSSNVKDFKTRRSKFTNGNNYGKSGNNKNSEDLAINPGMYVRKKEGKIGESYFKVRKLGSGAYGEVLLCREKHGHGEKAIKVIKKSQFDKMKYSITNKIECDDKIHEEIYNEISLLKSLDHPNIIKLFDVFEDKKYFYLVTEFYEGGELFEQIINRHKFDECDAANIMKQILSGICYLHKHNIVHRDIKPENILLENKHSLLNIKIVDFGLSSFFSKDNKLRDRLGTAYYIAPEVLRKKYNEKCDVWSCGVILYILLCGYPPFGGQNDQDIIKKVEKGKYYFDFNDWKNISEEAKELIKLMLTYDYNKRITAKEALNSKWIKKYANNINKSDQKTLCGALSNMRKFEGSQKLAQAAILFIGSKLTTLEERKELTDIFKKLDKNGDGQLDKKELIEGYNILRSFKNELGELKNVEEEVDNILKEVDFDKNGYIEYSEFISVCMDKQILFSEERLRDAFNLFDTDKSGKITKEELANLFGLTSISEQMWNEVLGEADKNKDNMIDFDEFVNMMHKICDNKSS
For assay [6], the target named is Plasmodium falciparum protein kinase 6 (PK6, PF3D7_1337100) (UniProt Q8IDW1). Description: PfPK6 kinase inhibitors, biochemical, TCAMS library (AID 1159586). The note with it: recombinant PfPK6, Kinase-Glo ATP depletion luminescence.
Chain of Plasmodium falciparum protein kinase 6 (PK6, PF3D7_1337100) (Q8IDW1 1-305): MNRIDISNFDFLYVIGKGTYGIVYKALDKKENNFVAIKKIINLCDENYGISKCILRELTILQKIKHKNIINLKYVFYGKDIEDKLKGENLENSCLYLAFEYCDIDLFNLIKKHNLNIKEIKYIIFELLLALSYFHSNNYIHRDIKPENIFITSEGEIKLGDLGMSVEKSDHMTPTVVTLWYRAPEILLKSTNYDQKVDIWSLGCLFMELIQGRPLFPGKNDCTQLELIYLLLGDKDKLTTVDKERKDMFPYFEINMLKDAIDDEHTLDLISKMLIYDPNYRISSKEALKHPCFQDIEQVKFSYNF
Assay [7] has as its target Protein kinase 7 (PK7), Plasmodium falciparum 3D7 (PF3D7_0213400) (UniProt Q7YTF7). Description: inhibition of Plasmodium PK7 catalytic activity – biochemical, TCAMS antimalarial set, Kinase-Glo luminescence (AID 1159587). The settings on record: recombinant PfPK7, Kinase-Glo ATP depletion luminescence.
In assay [8] the target is Calcium-dependent protein kinase 4 (Plasmodium falciparum (isolate 3D7)) (UniProt Q8IBS5). In words: PfCDPK4 kinase inhibitors, biochemical, TCAMS library (AID 1159588; cut-off not given, nearly all actives have IC50 up to about 0.91 µM). The note with it: recombinant PfCDPK4, Kinase-Glo ATP depletion luminescence.
Chain of Calcium-dependent protein kinase 4 (Plasmodium falciparum (isolate 3D7)) (Q8IBS5 whole entry, looked up): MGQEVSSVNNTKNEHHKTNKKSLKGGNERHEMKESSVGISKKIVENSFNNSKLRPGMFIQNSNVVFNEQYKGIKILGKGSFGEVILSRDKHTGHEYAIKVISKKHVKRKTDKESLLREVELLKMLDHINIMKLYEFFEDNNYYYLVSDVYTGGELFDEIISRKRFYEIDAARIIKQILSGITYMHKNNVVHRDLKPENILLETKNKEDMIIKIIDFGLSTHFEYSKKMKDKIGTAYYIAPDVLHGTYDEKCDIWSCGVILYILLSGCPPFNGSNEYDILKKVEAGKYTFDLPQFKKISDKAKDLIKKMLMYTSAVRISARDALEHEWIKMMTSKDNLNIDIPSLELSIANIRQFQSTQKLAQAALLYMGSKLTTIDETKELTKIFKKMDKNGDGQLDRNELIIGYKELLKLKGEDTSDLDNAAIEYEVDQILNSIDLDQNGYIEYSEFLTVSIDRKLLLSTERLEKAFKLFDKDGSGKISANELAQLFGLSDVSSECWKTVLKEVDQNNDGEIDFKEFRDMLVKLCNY

Values without a mark were called inactive. For some of these results: Potency and affinity values are given separately. The source made the active and inactive calls. Unless noted, how the calls were made is not given here.

Chain of Protein kinase 7 (PK7), Plasmodium falciparum 3D7 (PF3D7_0213400) (Q7YTF7 1-343): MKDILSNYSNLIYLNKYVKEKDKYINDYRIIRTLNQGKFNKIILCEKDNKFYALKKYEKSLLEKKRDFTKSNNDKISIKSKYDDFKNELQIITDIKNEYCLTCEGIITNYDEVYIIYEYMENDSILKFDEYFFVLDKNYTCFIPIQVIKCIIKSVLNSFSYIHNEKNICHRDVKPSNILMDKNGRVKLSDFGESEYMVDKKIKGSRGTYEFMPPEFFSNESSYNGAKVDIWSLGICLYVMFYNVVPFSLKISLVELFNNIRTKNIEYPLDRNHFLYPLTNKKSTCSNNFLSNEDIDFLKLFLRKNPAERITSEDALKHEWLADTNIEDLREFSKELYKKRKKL
Chain of L-lactate dehydrogenase (Plasmodium falciparum (isolate CDC / Honduras)) (Q27743 whole entry, looked up): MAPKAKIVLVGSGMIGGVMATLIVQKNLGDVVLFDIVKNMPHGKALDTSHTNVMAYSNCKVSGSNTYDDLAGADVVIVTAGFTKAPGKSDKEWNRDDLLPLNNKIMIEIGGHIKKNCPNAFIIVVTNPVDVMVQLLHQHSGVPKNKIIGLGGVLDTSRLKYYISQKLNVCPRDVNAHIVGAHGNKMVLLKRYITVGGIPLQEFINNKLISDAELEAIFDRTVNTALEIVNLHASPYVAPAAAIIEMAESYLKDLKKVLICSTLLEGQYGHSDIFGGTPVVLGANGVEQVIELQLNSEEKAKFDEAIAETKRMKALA

A word on the inhibition: it is the change of the read-out against control, counted positive when it falls. For `Fc1ccc(C(OCC2CCCN(Cc3cccc4cccnc34)C2)c2ccc(F)cc2)cc1` (stereo not given), the values for the growth inhibition in assay [1] and in assay [4] were 97% (active) and 98% (active), respectively. The inhibition in assay [2] is 21%; in assay [3], 3%. Also, the result in assay [5], in assay [6], in assay [7] and in assay [8] was inactive.

In the case of `COc1ccccc1CCC(C)(C)NC(=O)CC(CCc1ccccc1)Nc1ccc(C#N)c2ccccc12` (stereo not given), the growth inhibition in assay [1] was 65% (active); in assay [4], 94% (active). For the same compound, the values for the inhibition in assay [2] and in assay [3] were 6% and 0%, respectively. Also, the outcome in assay [5], in assay [6], in assay [7] and in assay [8] was inactive.

For the compound `COc1cc2nc(-c3ccccc3)nc(N3CCN(CC(=O)N4CCCC4)CC3)c2cc1OC`, the growth inhibition in assay [1] is 70% (active); in assay [4] it was 84% (active). The inhibition is 7% in assay [2] and -1% in assay [3]. The outcome in assay [5], in assay [6], in assay [7] and in assay [8] was inactive.

For the compound `COc1ccc(CNCCCCCNCc2ccc(Cl)c(Cl)c2)cc1Cl`, the growth inhibition in assay [1] was 43%; in assay [4] it was 98% (active). In addition, the inhibition in assay [2] is 42%; in assay [3], 0%. Also, the outcome in assay [5], in assay [6], in assay [7] and in assay [8] was inactive.

With `COc1cccc(NC(=O)c2cc([N+](=O)[O-])ccc2NC(=O)CN2CCc3ccccc3C2)c1`, the growth inhibition in assay [1] is 37%; in assay [4], 100% (active). Moreover, the inhibition in assay [2] was 5%; in assay [3] it was -1%. In addition, the outcome in assay [5], in assay [6], in assay [7] and in assay [8] was inactive.

As to `O=C(Nc1ccc(C(=O)Nc2ccc(C3=NCCN3)cc2)cc1)Nc1ccc(C2=NCCN2)cc1`, the growth inhibition in assay [1] is 95% (active); in assay [4], 94% (active). The inhibition in assay [2] is -8%; in assay [3], -7%. Besides, the outcome in assay [5], in assay [6], in assay [7] and in assay [8] was inactive.

With `CCCNCc1ccc(-c2ccc(CN(CCOC)C(=O)CCC(=O)c3ccc(OC)c(F)c3)cc2)nc1`, the growth inhibition in assay [1] was 47%; in assay [4] it was 100% (active). The inhibition was 13% in assay [2] and -7% in assay [3]. In addition, the result in assay [5], in assay [6], in assay [7] and in assay [8] was inactive.

Regarding `CN1C[C@@H](c2ccccc2)c2cc(O)c(CN3CCCCC3)cc2C[C@H]1Cc1ccccc1`, the growth inhibition in assay [1] and in assay [4] was 99% (active) each time. Besides, the values for the inhibition in assay [2] and in assay [3] were -6% and -8%, respectively. Also, the result in assay [5], in assay [6], in assay [7] and in assay [8] was inactive.

On to `c1cc(CN2CCN(CCN3CCOCC3)CC2)cc(-c2ccc(-c3nc4ccccc4[nH]3)cc2)c1`, for which the growth inhibition in assay [1] and in assay [4] was 100% (active) in each case. For the same compound, the inhibition in assay [2] was 23%; in assay [3], -8%. The result in assay [5], in assay [6], in assay [7] and in assay [8] was inactive.

As to `COc1ccc(NC(=O)[C@H](CC(C)C)Nc2cc(C)nc(Nc3ccccc3)n2)cc1`, the values for the growth inhibition in assay [1] and in assay [4] were 92% (active) and 101% (active), respectively. For the same compound, the inhibition in assay [2] is 25%; in assay [3], -1%. The outcome in assay [5], in assay [6], in assay [7] and in assay [8] was inactive.

In the case of `Cc1cc(C)c(C)c(OCCCON2C(N)=NC(N)=NC2(C)C)c1C`, the values for the growth inhibition in assay [1] and in assay [4] were 95% (active) and 94% (active), respectively. For the same compound, the inhibition was 64% (active) in assay [2] and -4% in assay [3]. For the same compound, the outcome in assay [5], in assay [6], in assay [7] and in assay [8] was inactive.

In the case of `CN1CCCN(Cc2ccc(-c3cccc(NC(=O)c4cccc(Cl)c4)c3)cc2)CC1`, the growth inhibition in assay [1] was 32%; in assay [4], 100% (active). Further, the inhibition in assay [2] is 33%; in assay [3], -3%. The result in assay [5], in assay [6], in assay [7] and in assay [8] was inactive.

As to `Cc1cc(C(=O)CN2C(=O)NC3(CCOc4ccccc43)C2=O)c(C)n1Cc1ccc(F)cc1` (stereo not given), the growth inhibition was 84% (active) in assay [1] and 95% (active) in assay [4]. Also, the figures for the inhibition in assay [2] and in assay [3] were 1% and 0%, respectively. For the same compound, the result in assay [5], in assay [6], in assay [7] and in assay [8] was inactive.

Regarding `Cc1ccc(NC(=O)c2ccc(NCCCN(C)Cc3ccccc3)c([N+](=O)[O-])c2)cc1F`, the growth inhibition in assay [1] was 61% (active); in assay [4] it was 101% (active). Besides, the results for the inhibition in assay [2] and in assay [3] were 12% and -7%, respectively. For the same compound, the outcome in assay [5], in assay [6], in assay [7] and in assay [8] was inactive.

As to `Cn1c(N)c(N=O)c(=O)[nH]c1=O`, the growth inhibition in assay [1] is 82% (active); in assay [4], 97% (active). Also, the inhibition in assay [2] was 58% (active); in assay [3], 0%. The outcome in assay [5], in assay [6], in assay [7] and in assay [8] was inactive.

With `Cc1nc(C(=O)N2CCCC[C@H]2CNC(=O)c2ccc(-c3ccc(N4CCCC4=O)cc3C)cc2)c(-c2ccc(F)cc2)s1`, the growth inhibition in assay [1] is 94% (active); in assay [4] it was 98% (active). Moreover, the inhibition in assay [2] was 6%; in assay [3] it was 8%. Moreover, the outcome in assay [5], in assay [6], in assay [7] and in assay [8] was inactive.

Consider `CS(=O)(=O)CCNc1nccc(N2CCc3ncnc(Nc4ccc(OCc5cccc(F)c5)c(Cl)c4)c3C2)n1`, for which the growth inhibition was 100% (active) in assay [1] and 101% (active) in assay [4]. For the same compound, the inhibition was 8% in assay [2] and -4% in assay [3]. The result in assay [5], in assay [6], in assay [7] and in assay [8] was inactive.

Regarding `C[C@@H]1CCC[C@H](C)N1C[C@@H](O)CNS(=O)(=O)c1cccc(C(F)(F)F)c1`, the growth inhibition in assay [1] was 2%; in assay [4], 99% (active). For the same compound, the figures for the inhibition in assay [2] and in assay [3] were 4% and -4%, respectively. For the same compound, the result in assay [5], in assay [6], in assay [7] and in assay [8] was inactive.

As to `O=C1Nc2cccc3c2C1(CCCN1CCC(c2c[nH]c4cc(C(F)(F)F)ccc24)CC1)CCC3` (stereo not given), the growth inhibition was 37% in assay [1] and 89% (active) in assay [4]. Further, the values for the inhibition in assay [2] and in assay [3] were 91% (active) and -2%, respectively. In addition, the result in assay [5], in assay [6], in assay [7] and in assay [8] was inactive.

On to `Cc1noc(=O)c2ccc(NC(=O)C(O)(CSc3ccccc3)CC(C)C)cc12` (stereo not given), for which the growth inhibition in assay [1] was 89% (active); in assay [4] it was 99% (active). Besides, the inhibition in assay [2] is -15%; in assay [3], 0%. The outcome in assay [5], in assay [6], in assay [7] and in assay [8] was inactive.
